test: inhibitors of Chlamydomonas gravitaxis, primary screen, whole organism, Chlamydomonas reinhardtii, WT vs cilia-less mutant, absorbance, 96-well (AID 463189); settings: OD600 absorbance, 2 days, at 10 µM, stronger effect = higher value;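 active means inhibition at or above 50% relative to wild type and mutant plate controls; inactive means inhibition below 50%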;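 further: 0% = wild type cc124 cells in DMSO and 100% = ciliumless bld1 mutant cells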

inhibition, inactive:
O=C1NC(=O)C(c2ccccc2[N+](=O)[O-])=C1Nc1ccc(O)c(Cl)c1 1.1%, C=CCN1CCc2cc(O)c(O)cc2C(c2ccccc2)C1 (stereo unspecified) 8.31%, Cc1cn[nH]c1 7.85%, C[N+](C)(C)CC=O 5.9%, N[C@@H](Cc1ccc(O)c(O)c1)C(=O)O 2.49%, COc1ccccc1N1CCN(CCCCNC(=O)c2ccc3ccccc3c2)CC1 6.15%, COc1cc2c(cc1OC)-c1cc(=Nc3c(C)cc(C)cc3C)n(C)c(=O)n1CC2 10.5%, CC(C)C[C@H](NC(=O)[C@H](O)[C@H](N)Cc1ccccc1)C(=O)O -10.7%, COc1ccc(C(=O)NCc2cccnc2)cc1C(=O)NCc1cccnc1 6.89%, C[C@@H](CN1CCC(Cc2ccccc2)CC1)[C@@H](O)c1ccc(O)cc1 10.4%, Cc1cccc(C)c1NC(=O)C[N+](C)(C)C 7.92%, O=Nc1c(-c2c(O)[nH]c3ccccc23)[nH]c2ccccc12 1.78%, Nc1c2c(nc3ccccc13)CCCC2 -5.5%, CC#C[C@]1(O)CC[C@H]2[C@@H]3CCC4=CC(=O)CCC4=C3[C@@H](c3ccc(N(C)C)cc3)C[C@@]21C 1.39%, CCCn1c(=O)c2[nH]c(-c3ccc(OCC(=O)Nc4ccc(C#N)cc4)cc3)nc2n(CCC)c1=O 4.77%, Cc1cccc(C2CN(C)CCc3c2cc(O)c(O)c3Cl)c1 (stereo unspecified) 3.56%

Source: PubChem BioAssay
